High-throughput results from PubChem.
Mdm2 MdmX PPI = inhibitors of human Mdm2/MdmX interaction | O15151+Q00987 | SaOS-2 split-luciferase Mdm2/MdmX complementation, luminescence | inhibition, % at 8 µM | 330,000 compounds, 3% hits;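 active means inhibition of at least 50% at 8 µM in the primary screen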
NR3A LBD binder = modulators (binders) of human NR3A ligand-binding domain | AID 1259313 | 340,000 compounds, 2.5% hits | NR3A LBD differential scanning fluorimetry, Tm shift; 0% = protein alone, 100% = glycine-bound protein | Tm shift relative to glycine control, % at 25 µM;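 active means melting temperature shift of at least 10% of the positive control shift, at one fixed dose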
CSC inhib = cancer stem cell inhibition. inhibition, % at 7.5 µM. cancer stem cell-like cells viability, luminescence. 300,000 compounds, 1.1% hits; in the data active means inhibition above about 75%; inconclusive means no clear call, values can overlap the other calls; tested in HMLE shEcad cells
Beta apoptosis = blocks beta cell apoptosis; INS-1E cytokine-induced death, ATP luminescence, 48 h; percent of positive-control rescue, neutral wells zero; protection from apoptosis, % (no concentration beside the values); 300,000 compounds, 0.8% hits; AID 435005;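 active means Every replicate reaches about 75%, or at least half do and their mean reaches it too, limit read from the data; inconclusive means At least half of replicates reach the limit but their mean does not; inactive means Under half of replicates reach the limit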;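 further: higher means more ATP so stronger rescue from cytokine killing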
MPTP inh = blocks calcium-induced mitochondrial swelling; 360,000 compounds, 1.4% hits; inhibition, % at 10 µM; isolated mouse mitochondria, Ca2+ swelling absorbance, 30 min; AID 602449;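 active means inhibition of 50% or more, scaled per plate between neutral and stimulator controls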
Gli-Sufu block = Gli-Sufu pathway antagonism; Sufu-KO-LIGHT fibroblasts, Gli luciferase reporter luminescence; inhibition, % at 5 µM; 340,000 compounds, 0.74% hits; AID 588413;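 active means inhibition above about 55%, limit read from the data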
Of the large screens only hits and unclear results are named; the others gave an inactive call. Hits are enriched below; roughly 6.6% of the tested compounds scored in any of these assays.

CCCNC(=O)c1ccc2c(=O)c(O)c(-c3ccc(Cl)c([N+](=O)[O-])c3)[nH]c2c1	Beta apoptosis 78.5
N#CCC(=O)Nc1ccc(C(=O)OCC(=O)NCCCc2ccccc2)cc1	none
COc1ccc(C)cc1N(CC(=O)N1CCCCCC1)S(=O)(=O)c1ccc(C)cc1	none
CCn1cc(/C=N\NC(=O)c2ccc3c(c2)c(C)c(C)n3Cc2ccccc2)c(C)n1	NR3A LBD binder 19
Cc1ccc(C(=O)NCCc2cccc(Cl)c2)cc1[N+](=O)[O-]	none
Fc1ccc(NC(=S)NCc2ccccc2)cc1	none
COc1ccc2nc(-c3ccccn3)[nH]c2c1	none
CN1C(=O)CC2(C)C1=CCc1scnc12 (stereo unspecified)	none (no result: Mdm2 MdmX PPI, NR3A LBD binder, CSC inhib, Beta apoptosis, Gli-Sufu block)
Cc1ccc(NC(=O)c2cc3c(s2)CCCC3)cc1	none
O=C(/C=C/c1cccs1)Nc1nc(-c2ccccc2)cs1	NR3A LBD binder 17.3 (no result: CSC inhib)
O=C(CCCC1=NS(=O)(=O)c2ccccc2N1)N1CCN(c2ccc([N+](=O)[O-])cc2)CC1	none
CC1(C)CC(=O)C2=C(C1)OC1=C(C(=O)CC(C)(C)C1)C2c1ccccc1Cl	none (no result: Mdm2 MdmX PPI, NR3A LBD binder, CSC inhib, Beta apoptosis, Gli-Sufu block)
Cn1c(-c2ccccn2)[n+](C)c2ccccc21	none
O=C(NNC(=O)c1cc2cc(OC(F)(F)F)ccc2[nH]1)c1ccc(Cl)cc1	NR3A LBD binder 14
Cc1cccc(NC(=O)c2nc[nH]c2C(=O)Nc2cccc(C)c2)c1	none
Cn1c(N)c(C(=O)N/N=C/c2ccccc2)sc1=S	NR3A LBD binder 32.8
C(=N\Nc1nc2ccccc2s1)/c1cccs1	none
Cc1ccc(NC(=O)COc2ccc(/C=N/NC(=O)CSCc3ccccc3)cc2)cc1	NR3A LBD binder 18
Cc1oc(-c2ccccc2Cl)nc1CSCC(=O)NC1CCCC1	none
Cc1ccc(S(=O)(=O)N(C)c2ccc(OCC(=O)OCc3cccc(Br)c3)cc2)cc1	none (no result: Mdm2 MdmX PPI, CSC inhib, Beta apoptosis)
COC(=O)c1ccc(C2c3[nH]c4ccccc4c3C[C@H]3C(=O)N(C4CCN(Cc5ccccc5)CC4)CC(=O)N23)cc1 (stereo partly specified)	none
COc1cccc(NC(=O)CN(C)C(=O)CN2C(=O)NC3(CCCC3)C2=O)c1	NR3A LBD binder 14.4
CCOC(=O)/C(=N\Nc1ccccc1)c1csc(Nc2ccc(C)cc2)n1	NR3A LBD binder 25
Nc1ncc(Br)cc1S(=O)(=O)NCCC(=O)Nc1cccc(Cl)c1	NR3A LBD binder 23
O=C(N=c1ccn(-c2nc3ccccc3nc2NS(=O)(=O)c2ccc(Cl)cc2)cc1)c1ccccc1Cl	none (no result: NR3A LBD binder, Beta apoptosis, MPTP inh, Gli-Sufu block)
NC(=O)c1ccc(Cc2ncc(C(F)(F)F)cc2Cl)s1	none (no result: CSC inhib)
Cc1cc(NC(=O)c2sc(Nc3cccc(C(F)(F)F)c3)nc2N)no1	NR3A LBD binder 20
CCOc1ccc(C(=O)OCC(=O)NCCNC(=O)COC(=O)c2ccc(OCC)cc2)cc1	NR3A LBD binder 14
CCOc1ccc(S(=O)(=O)N2CCOCC2)cc1NC(=O)CCN1C(=O)NC2(CCCC2)C1=O	none (no result: Mdm2 MdmX PPI, NR3A LBD binder, CSC inhib, Beta apoptosis, Gli-Sufu block)
COc1ccc(/C=N\NC(=O)COc2ccccc2Cl)cc1Cn1nc(C)cc1C	none
Cc1cccc(C(=O)N2CCCC(N3CCN(c4cccc(Cl)c4)CC3)C2)n1 (stereo unspecified)	NR3A LBD binder 13
NS(=O)(=O)c1ccc(NC(=O)c2cc(-c3ccccc3O)n[nH]2)cc1	NR3A LBD binder 34.2 (no result: Gli-Sufu block)
CCN(Cc1ccccc1)C(c1ccc(C(F)(F)F)cc1)c1nnnn1C(C)(C)C (stereo unspecified)	Beta apoptosis 106
CC(=O)Nc1ccc(NC(=O)c2ccc(C)c(S(=O)(=O)Nc3cccc(C)c3)c2)cc1	none
COc1cc(NC(=O)COC(=O)/C=C/c2ccc(Cl)cc2Cl)cc(OC)c1	NR3A LBD binder 14
Cc1nc(NCc2ccccc2)sc1C(=O)Nc1ccccc1	none
COc1cc(NC(=S)NCc2ccco2)cc(OC)c1OC	NR3A LBD binder 19.4
Cc1cc(C(=O)N2CCCC(N3CCN(c4cccc(C(F)(F)F)c4)CC3)C2)no1 (stereo unspecified)	NR3A LBD binder 20
O=C(Nc1ccc(O)c(-c2nc3ccccc3s2)c1)c1cccs1	NR3A LBD binder 26.1
O/N=C/c1cc(Br)cs1	none
CC(C)=CCC12Oc3cc(O)ccc3C1(O)Oc1cc3c(c(O)c1C2=O)C=CC(C)(C)O3 (stereo unspecified)	NR3A LBD binder 12 (no result: MPTP inh)
CC12CCC(=O)C=C1CCC1C2CCC2(C)C1CC1C3C(=O)N(Cc4ccccc4)C(=O)C3CC(=O)C12 (stereo unspecified)	none (no result: Mdm2 MdmX PPI, CSC inhib, Beta apoptosis)
Cc1cc(NC(=O)CON=C(N)CC(=O)Nc2ccccc2Cl)ccc1Br	none (no result: CSC inhib, Beta apoptosis)
CN1C2CCC1CC(NC(=O)c1cc(S(=O)(=O)N(C)C)c(Cl)cc1Cl)C2 (stereo unspecified)	none
CC1CCN(Cc2nnnn2CCCC(=O)NC(c2ccccn2)C(F)(F)F)CC1 (stereo unspecified)	NR3A LBD binder 12 (no result: Beta apoptosis)
CC(=O)Nc1ccc(/C=N/Nc2nc3ccccc3s2)cc1	NR3A LBD binder 16 (no result: Mdm2 MdmX PPI, CSC inhib, Beta apoptosis)
CCOc1c(C#N)c(C#N)c2nc(C)cc(C)n12	NR3A LBD binder 14
COc1ccc(OCC(=O)NNC(=O)CCc2ccccc2)cc1	none (no result: CSC inhib)
CCCCn1c(O)c(/C=C2\C=NN=C2c2ccccc2)sc1=S	NR3A LBD binder 26
Cc1nc2ccc(C(=O)N3CCN(C(=O)c4ccco4)CC3)cn2c1N(C)C(=O)CCc1ccccc1	none (no result: Mdm2 MdmX PPI, NR3A LBD binder, CSC inhib, Beta apoptosis, Gli-Sufu block)
CCc1nnc(NC(=O)c2cc(-c3ccccn3)nc3ccccc23)s1	none
O=C(Nc1ccc(Cl)cc1)c1ccc(S(=O)(=O)N2CCOCC2)cc1	NR3A LBD binder 15
CCCCCN(C(=O)CCC(=O)OCC(=O)N1CCCCC1C)c1c(N)n(CCCC)c(=O)[nH]c1=O (stereo unspecified)	none
COc1ccc(S(=O)(=O)N2CCC(C(=O)NCCC(=O)NCc3ccccn3)CC2)cc1	none (no result: Mdm2 MdmX PPI, NR3A LBD binder, CSC inhib, Beta apoptosis, Gli-Sufu block)
Cc1cc2nc(CO)[nH]c2cc1C	NR3A LBD binder 15
CC1(C)C[C@@H]2C[C@@](C)(CN2C(=O)c2cc(COc3cccc(C(F)(F)F)c3)on2)C1	CSC inhib 96, Beta apoptosis 104
CC(C)NS(=O)(=O)c1ccc(OCC(=O)NCc2ccccc2)cc1	NR3A LBD binder 11
CC(C)C(=O)N1CCC1(C)C(=O)Nc1ccc(-n2cccc2)cc1 (stereo unspecified)	none (no result: Mdm2 MdmX PPI, NR3A LBD binder, CSC inhib, Beta apoptosis, Gli-Sufu block)
CN(CC(=O)N/N=C/c1ccc(F)cc1)S(=O)(=O)c1ccccc1	none (no result: Mdm2 MdmX PPI, NR3A LBD binder, CSC inhib, Beta apoptosis, Gli-Sufu block)
COc1cccc(C(=O)Nc2nnc(SCC(=O)Nc3ccc(NC(C)=O)cc3)s2)c1	NR3A LBD binder 37
Cc1ccc(NC(=O)CCNS(=O)(=O)c2cc(Br)cnc2N)cc1Cl	NR3A LBD binder 30
O=C(CCn1c(=O)c2cccn2c2ccccc21)Nc1ccc(F)cc1	none
CC(=O)c1ccc(NC(=O)c2ccc(C)c(Br)c2)cc1	NR3A LBD binder 28
COc1ccc(OC)c(Nc2nc(NCCC(C)C)nc(N)c2[N+](=O)[O-])c1	none (no result: Beta apoptosis)
N#Cc1c(-c2ccccc2)cc(-c2ccccc2)nc1SCCC(=O)O	CSC inhib 75
O=C(N/N=C/c1cc(Br)c(O)c(Br)c1)c1cc2c(ccc3ccccc32)o1	none
